This is an account of results in PubChem BioAssay (EPA / NIEHS).

Read-out in test [1]: Interleukin-8 (IL8), CXCL8 (gene 3576)
Kind of test: BSK_3C_IL8: BioMAP Diversity Plus: 3C Assay for Interleukin-8 (IL8) Biomarker Activity (AID 2283020). To be noted: primary human endothelial cells (HUVEC); actives raise or lower the signal. The essentials:
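Using DMSO-treated wells as the baseline, bidirectional curve fitting was applied to ELISA-measured IL-8 from human umbilical vein endothelial cultures sampled 24 h after compound addition.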

Read-out in test [2]: Monokine induced gamma interferon (MIG), CXCL9 (gene 4283)
Kind of test: BSK_3C_MIG: BioMAP Diversity Plus: 3C Assay for Monokine induced gamma interferon (MIG) Biomarker Activity (AID 2283021).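 For AC50: MIG protein level measured by immunoassay in the treated endothelial cultures.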 To be noted: primary human endothelial cells (HUVEC); actives raise or lower the signal. The essentials:
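ELISA-measured MIG in dosed HUVEC 3C cultures at 24 h, analysed by bidirectional fitting with DMSO defining baseline activity.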

Test [3] concerns the target human Vitamin D Receptor (VDR), VDR (gene 7421) (UniProt P11473). Kind of test: ATG_VDR_TRANS: Attagene TRANS-FACTORIAL HepG2 Assay for human Vitamin D Receptor (VDR) (AID 2283022; active = hit-call score of the fitted dose curve at least 0.9, where 1 is the maximum). The essentials:
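Fluorescence of labelled reporter cDNA fragments, resolved by capillary electrophoresis, gives mRNA induction after 24 h treatment of HepG2 cells carrying transfected Gal4-fusion reporter units. Activity is fitted in the positive direction with DMSO as baseline.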

Test [4] can be described thus: BSK_3C_SRB: Viability Assessment in the BioMAP Diversity Plus: 3C Assay (AID 2283023).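 Note: fitted both ways against DMSO so a hit may be signal rise or drop.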 To be noted: primary human endothelial cells (HUVEC). In outline: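 Cells were dosed with chemical, cultured 24 h, fixed with 10% TCA, stained with 0.1% SRB and read at 560 nm. Human umbilical vein endothelium was used; DMSO served as negative control and baseline.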
Read-out in test [5]: Matrix Metallopeptidase 1 (MMP1), MMP1 (gene 4312)
Kind of test: BSK_BE3C_MMP1: BioMAP Diversity Plus: BE3C Assay for Matrix Metallopeptidase 1 (MMP1) Biomarker Activity (AID 2283024). To be noted: primary human bronchial epithelial cells; actives raise or lower the signal. In outline:
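In this multiplexed primary-cell system, human bronchial epithelium received chemicals for 24 h before an ELISA for MMP1. Values reflect bidirectional fits normalised to the DMSO baseline.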

Read-out in test [6]: Pselectin, SELP (gene 6403)
Kind of test: BSK_4H_Pselectin: BioMAP Diversity Plus: 4H Assay for Pselectin Biomarker Activity (AID 2283026). To be noted: primary human endothelial cells (HUVEC); actives raise or lower the signal. In outline: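 Bidirectional fits against DMSO gave the endpoint. Cells: primary human umbilical vein endothelium, chemical-treated for 24 h before ELISA detection of P-selectin.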

The nature of test [7]: BSK_4H_SRB: Viability Assessment in the BioMAP Diversity Plus: 4H Assay (AID 2283027).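 For AC50: curves fitted both ways versus DMSO so AC50 may be loss or gain.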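 Note: cells exposed to compound for 24 h before staining.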 To be noted: primary human endothelial cells (HUVEC). The essentials:
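Cytotoxicity read-out in primary human endothelial cells: after 24 h compound exposure, cells were TCA-fixed (10%), stained with 0.1% SRB and absorbance taken at 560 nm. Values fitted in both directions relative to DMSO.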

The nature of test [8]: BSK_BE3C_SRB: Viability Assessment in the BioMAP Diversity Plus: BE3C Assay (AID 2283028).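 For AC50: fitted both ways so AC50 may mark signal gain or loss versus DMSO.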 To be noted: primary human bronchial epithelial cells. In outline: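 Overt cytotoxicity was assessed as total protein in confluent human primary bronchial epithelial cultures 24 h after chemical addition, using 0.1% sulforhodamine B staining read at 560 nm.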
Read-out in test [9]: Thrombomodulin, THBD (gene 7056)
Kind of test: BSK_3C_Thrombomodulin: BioMAP Diversity Plus: 3C Assay for Thrombomodulin Biomarker Activity (AID 2283029). To be noted: primary human endothelial cells (HUVEC); actives raise or lower the signal. The essentials: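 In a multiplexed primary-cell system, human umbilical vein endothelium received chemical and was assayed 24 h later for thrombomodulin by ELISA. Parallel cultures were SRB-stained (0.1% SRB after 10% TCA fixation, read at 560 nm) to flag cytotoxicity.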

Read-out in test [10]: Urokinase-type plasminogen activator receptor (uPAR), PLAUR (gene 5329)
Kind of test: BSK_4H_uPAR: BioMAP Diversity Plus: 4H Assay for Urokinase-type plasminogen activator receptor (uPAR) Biomarker Activity (AID 2283030). To be noted: primary human endothelial cells (HUVEC); actives raise or lower the signal. The essentials:
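Chemicals are dosed onto human vascular endothelial primary cells (umbilical vein). After 24 h, uPAR is read by ELISA. Gain or loss of signal is fitted relative to DMSO.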

Read-out in test [11]: Vascular endothelial growth factor receptor 2 (Homo sapiens) (UniProt P35968)
Kind of test: BSK_4H_VEGFRII: BioMAP Diversity Plus: 4H Assay for Vascular endothelial growth factor receptor 2 (VEGFR2) Biomarker Activity (AID 2283031).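 For AC50: cell-surface VEGFR2 protein level quantified by ELISA.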 To be noted: primary human endothelial cells (HUVEC); actives raise or lower the signal. The essentials: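 VEGFRII levels on human vascular endothelial primary cells were determined by ELISA at 24 hours post-dosing, with gain- or loss-of-signal fitted against DMSO controls.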

Read-out in test [12]: Human Leukocyte Antigen - DR isotype (HLADR), HLA-DRA (gene 3122)
Kind of test: BSK_BE3C_HLADR: BioMAP Diversity Plus: BE3C Assay for Human Leukocyte Antigen - DR isotype (HLADR) Biomarker Activity (AID 2283032). To be noted: primary human bronchial epithelial cells; actives raise or lower the signal. The essentials: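 BioMAP BE3C format: human bronchial epithelium, 24 h compound treatment, ELISA detection of HLA-DR, with bidirectional analysis relative to DMSO.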

Read-out in test [13]: Vascular cell adhesion molecule 1 (VCAM1), VCAM1 (gene 7412)
Kind of test: BSK_4H_VCAM1: BioMAP Diversity Plus: 4H Assay for Vascular cell adhesion molecule 1 (VCAM1) Biomarker Activity (AID 2283033).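 For outcome: cell-surface VCAM-1 protein measured by ELISA.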 To be noted: primary human endothelial cells (HUVEC); actives raise or lower the signal. The essentials:
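In this human endothelial (HUVEC) system, biomarker ELISA was run 24 h after compound addition, and total protein in parallel wells was assessed by SRB at 560 nm; DMSO served as negative control.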

Read-out in test [14]: Interferon-gamma inducible Protein 10 (IP10), CXCL10 (gene 3627)
Kind of test: BSK_BE3C_IP10: BioMAP Diversity Plus: BE3C Assay for Interferon-gamma inducible Protein 10 (IP10) Biomarker Activity (AID 2283034). To be noted: primary human bronchial epithelial cells; actives raise or lower the signal. The essentials:
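BE3C cells (human bronchial epithelial, primary); 24 h exposure; ELISA for IP-10; DMSO-referenced bidirectional fit.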

Read-out in test [15]: Monokine induced gamma interferon (MIG), CXCL9 (gene 4283)
Kind of test: BSK_BE3C_MIG: BioMAP Diversity Plus: BE3C Assay for Monokine induced gamma interferon (MIG) Biomarker Activity (AID 2283035).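 For outcome: MIG protein measured by ELISA in BE3C cultures after 24 h of dosing.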 To be noted: primary human bronchial epithelial cells; actives raise or lower the signal. The essentials:
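ELISA quantified MIG after 24 h exposure of primary bronchial epithelial cultures, analysed in both directions relative to DMSO. Cytotoxicity tracked in parallel cultures by sulforhodamine B staining.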

Read-out in test [16]: Plasminogen activator inhibitor-1 (PAI1), SERPINE1 (gene 5054)
Kind of test: BSK_BE3C_PAI1: BioMAP Diversity Plus: BE3C Assay for Plasminogen activator inhibitor-1 (PAI1) Biomarker Activity (AID 2283037). To be noted: primary human bronchial epithelial cells; actives raise or lower the signal. In outline: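 In this multiplexed primary-cell system, bronchial epithelial cells receive test chemical and are sampled at 24 h. PAI-1 is read by ELISA, with DMSO serving as negative control for bidirectional fitting.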

Read-out in test [17]: urokinase plasminogen activator (uPA), PLAU (gene 5328)
Kind of test: BSK_BE3C_uPA: BioMAP Diversity Plus: BE3C Assay for urokinase plasminogen activator (uPA) Biomarker Activity (AID 2283038).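 For outcome: uPA protein level quantified by ELISA in cell cultures; uPA read one day after compound addition.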 To be noted: primary human bronchial epithelial cells; actives raise or lower the signal. In outline:
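Measured by ELISA: uPA from human primary bronchial epithelial cells 24 h after chemical treatment. Values derive from bidirectional curve fitting with DMSO serving as negative control. Total protein by SRB staining in parallel wells flagged overt cytotoxicity.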

Read-out in test [18]: Urokinase-type plasminogen activator receptor (uPAR), PLAUR (gene 5329)
Kind of test: BSK_BE3C_uPAR: BioMAP Diversity Plus: BE3C Assay for Urokinase-type plasminogen activator receptor (uPAR) Biomarker Activity (AID 2283039).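 For outcome: uPAR protein level measured by ELISA on the cells; cells exposed to compound for one day before measurement.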 To be noted: primary human bronchial epithelial cells; actives raise or lower the signal. The essentials: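 Chemically treated human bronchial epithelial cells (lung primary) are assayed for uPAR by ELISA after 24 h, with data fitted in both directions using DMSO as negative control.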

Test [19] can be described thus: BSK_3C_Vis: BioMAP Diversity Plus: 3C Assay for Morphology Visualization (AID 2283025).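 Note: fitted both ways so gain or loss versus DMSO counts.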 To be noted: primary human endothelial cells (HUVEC). In outline: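 Light-microscopy morphology readout, 24 h exposure, human primary umbilical vein endothelium; analysed relative to DMSO with bidirectional fitting.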
Read-out in test [20]: Transforming growth factor beta 1 (TGFb1), TGFB1 (gene 7040)
Kind of test: BSK_BE3C_TGFb1: BioMAP Diversity Plus: BE3C Assay for Transforming growth factor beta 1 (TGFb1) Biomarker Activity (AID 2283036;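 note: TGF-b1 protein level measured by ELISA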). To be noted: primary human bronchial epithelial cells; actives raise or lower the signal. In outline:
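TGF-b1 measured via ELISA, 24 h after chemical dosing of human bronchial epithelial cells (BE3C). Overt cytotoxicity assessed in parallel by SRB (0.1%, TCA-fixed, 560 nm); analysis bidirectional relative to DMSO.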

Several values for one entry are separate records, joined by “and”; a condition that tells them apart may be missing. Equal values may be shown once. Records with an inconclusive call do not appear. Some compounds were tested as several samples or in several runs, with calls that do not always agree. Activity calls are given as the source filed them. Rule for the calls, unless noted: active = hit-call score of the fitted dose curve at least 0.9, where 1 is the maximum; inactive = score below 0.9.

human Vitamin D Receptor (VDR), VDR (gene 7421), sequence (P11473 whole entry, looked up, the tested form may be a part): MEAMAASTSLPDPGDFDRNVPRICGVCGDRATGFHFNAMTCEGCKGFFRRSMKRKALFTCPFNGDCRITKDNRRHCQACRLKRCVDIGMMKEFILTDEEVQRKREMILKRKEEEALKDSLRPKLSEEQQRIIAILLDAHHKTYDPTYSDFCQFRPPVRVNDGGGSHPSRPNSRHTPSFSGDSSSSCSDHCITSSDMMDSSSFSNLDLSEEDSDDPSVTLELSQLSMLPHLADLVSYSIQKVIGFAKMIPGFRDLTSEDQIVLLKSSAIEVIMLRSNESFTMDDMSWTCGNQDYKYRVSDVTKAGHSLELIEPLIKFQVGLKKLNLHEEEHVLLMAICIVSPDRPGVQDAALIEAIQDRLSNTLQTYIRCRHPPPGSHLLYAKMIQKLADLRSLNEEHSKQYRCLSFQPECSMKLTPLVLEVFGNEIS

For `O=C(O)C(F)(F)OC(F)(F)C(F)(F)OC(F)(F)C(F)(F)OC(F)(F)C(F)(F)C(F)(F)C(F)(F)F`, the concentration at half-maximal activity (AC50) was 36.6 µM (active) and 23.5 µM (active) in test [1]; 58.2 µM (active) and 54.8 µM (active) in test [2]; 26.1 µM (active) and 24 µM (active) in test [4]; 5.81 µM (active) and 5.41 µM (active) in [5]; 48.1 µM (active) and 54.2 µM (active) in test [6]; 47.9 µM (active) and 52.7 µM (active) in [7]. Besides, the AC50 in [8] was 7.88 µM (active) and 7.84 µM (active); in [9], 52 µM (active); in [10], 43.5 µM (active) and 43.6 µM (active); in [11], 47.7 µM (active); in test [12], 3.73 µM (active) and 3.7 µM (active); in test [13], 48.4 µM (active) and 50.2 µM (active). In addition, the AC50 is 4.85 µM (active) and 4.88 µM (active) in test [14]; 4.58 µM (active) and 4.77 µM (active) in [15]; 4.78 µM (active) and 4.58 µM (active) in test [16]; 3.94 µM (active) and 3.9 µM (active) in test [17]; 5.83 µM (active) and 5.88 µM (active) in test [18]. The call in test [3], in test [9] and in test [11] was inactive.
Consider `COCN(COC)c1nc(N(COC)COC)nc(N(COC)COC)n1`, for which the outcome in test [1], in [2], in test [3], in [4], in test [5] and in test [19] was inactive. Moreover, the outcome in test [6], in test [7], in test [8], in test [9], in test [10] and in [11] was inactive. For the same compound, the result in test [12], in test [13], in test [14], in test [15], in test [20] and in test [16] was inactive. In addition, the result in [17] and in [18] was inactive.
`CCOCCOCC`: the compound was called inactive in test [3].
`Oc1c(Cl)cc(Cl)cc1Sc1cc(Cl)cc(Cl)c1O`: the AC50 in test [1] was 36 µM (active) and 35.2 µM (active); in test [4], 15.7 µM (active) and 13.3 µM (active); in [6], 5.81 µM (active) and 4.28 µM (active); in [7], 23.9 µM (active) and 23.7 µM (active); in [8], 5.25 µM (active) and 5.18 µM (active); in test [9], 11.1 µM (active). Further, the AC50 was 20 µM (active) and 9.97 µM (active) in test [10]; 5.09 µM (active) and 4.99 µM (active) in test [11]; 3.56 µM (active) and 3.35 µM (active) in test [12]; 12.8 µM (active) in [13]; 4.76 µM (active) in test [14]; 6.66 µM (active) and 7.75 µM (active) in test [15]. Further, the AC50 in [16] is 4.59 µM (active); in [17] it was 5.33 µM (active) and 5.44 µM (active); in test [18] it was 1.8 µM (active) and 1.83 µM (active). Moreover, the compound was classed as inactive in [3], in test [5] and in test [9].
As to `CC(=O)Nc1ccc(O)cc1`, the outcome in test [1], in test [2], in test [4], in test [5], in [19] and in [6] was inactive. In addition, the outcome in test [7], in test [8], in test [9], in test [10], in test [11] and in [12] was inactive. Moreover, the result in test [13], in test [14], in test [15], in test [20], in [16] and in test [17] was inactive. The result in [18] was inactive.
As to `Nc1ccc(O)c(C(=O)O)c1`, the compound was called inactive in test [3].
Regarding `CCOC(=O)c1nc(C(Cl)(Cl)Cl)n(-c2ccc(Cl)cc2Cl)n1`, in [3], the result was inactive.

As a reminder, the AC50 is the concentration giving half of the maximal activity seen.
